The values below come from PubChem BioAssay.

The structures appear in SMILES notation. Active and inactive are the calls of the source.

For assay [1], the system named is PRMT1 (protein arginine N-methyltransferase 1). The experiment in a line: small molecules binding arginine methyltransferase PRMT1 – biochemical, small-molecule microarray, 635 nm fluorescence, primary screen (AID 1088).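 Further: binding of Prmt1 protein to compounds spotted on small-molecule microarray slides.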 Particulars: higher = more signal.
The nature of assay [2]: growth effects on S. cerevisiae YJM789 – YJM789 clinical isolate, OD600, 24 h, basal, primary screen (AID 1089).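 Further: growth of clinical yeast isolate S. cerevisiae YJM 789 seeded 1000 cells per well; test concentration not given here.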 The note with it: higher = more signal, called active from +8 up or from −8 down.
Assay [3] is described as follows: S. pombe growth modifiers, basal conditions – strain 972, OD600, 24 h, no modulator, primary screen (AID 1090).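 Further: basal condition with compound alone and no growth modifier present; test concentration not given here.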 The note with it: S. pombe 972 growth, higher = more signal, called active from +8 up or from −8 down.
Assay [4] can be described thus: budding yeast growth modifiers under rapamycin – strain BY4716, OD600, 96 h, primary screen (AID 1091). Further: test concentration not given here. The note with it: S. cerevisiae BY4716 + rapamycin, higher = more signal, called active from +8 up or from −8 down.
Assay [5] has as its target Torsin-1A-interacting protein 2 (Homo sapiens) (UniProt Q8NFQ8). The experiment in a line: small molecules binding lysate-expressed LULL1 – cell lysate, human LULL1 lysate, 635/667 nm fluorescence, primary screen (AID 1092).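 Further: probe is lysate of COS7 cells overexpressing human LULL1; score merges per-feature 667 nm fluorescence with signal-to-noise.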 Particulars: small-molecule microarray, hLULL1 lysate binding, 635 nm fluorescence; higher = more signal.
Assay [6] is described as follows: optical density change of DRC41 E. coli – strain DRC41, OD650, 24 h, E. coli filamentation project, primary screen (AID 1093).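 Further: MC1000 strain lacking acrAB efflux and sulA so SOS filamentation is blocked; test concentration not given here.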 Particulars: E. coli DRC41 growth, higher = more signal, called active from +8 up or from −8 down.
Assay [7] in a line: probe aLefty2 binding to arrayed compounds – biochemical, biotinylated probe, 635/667 nm fluorescence, primary screen (AID 1094).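 Further: score merges spot fluorescence near 667 nm with spot signal-to-noise ratio.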 Particulars: small-molecule microarray, higher = more signal.
The subject of assay [8] is Noggin (protein binding on small-molecule microarray). Kind of assay: small molecules binding Noggin protein – biochemical, 635/667 nm fluorescence, primary screen (AID 1095).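 Further: score merges 667 nm feature fluorescence with signal to noise over triplicate slides.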 Particulars: 635 nm fluorescence, higher = more signal.
In assay [9] the target is Neurogenic locus notch homolog protein 3 (Homo sapiens) (UniProt Q9UM47). Kind of assay: small molecules binding NOTCH3 protein – biochemical, 635/667 nm fluorescence, primary screen (AID 1096). The note with it: small-molecule microarray, 635 nm fluorescence, higher = more signal.
The nature of assay [10]: probe aEGFR binding to arrayed compounds – biochemical, biotinylated probe, 635/667 nm fluorescence, primary screen (AID 1097).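 Further: probe is a biotinylated anti-EGFR antibody binding compounds printed on slides; score combines fluorescence near 667 nm and signal to noise of each spot.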 Particulars: small-molecule microarray, higher = more signal.
Assay [11] relates to Plasmodium falciparum Sir2 (PF13_0152, Sir2A). Kind of assay: Plasmodium falciparum Sir2A binding compounds – biochemical, small-molecule microarray, 635 nm fluorescence, primary screen (AID 1098).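 Further: score merges spot fluorescence intensity with its signal-to-noise ratio.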 Particulars: fluorescence 635 nm, higher = more signal.
Assay [12] can be described thus: probe aDKK1 binding to arrayed compounds – biochemical, biotinylated probe, 635/667 nm fluorescence, primary screen (AID 1099).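 Further: score merges 667nm spot fluorescence with signal to noise across triplicate slides; reference of the scale not given here.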 The note with it: small-molecule microarray, higher = more signal.
The nature of assay [13]: probe aCHRDL2 binding to arrayed compounds – biochemical, biotinylated probe, 635/667 nm fluorescence, primary screen (AID 1100). The note with it: small-molecule microarray, higher = more signal.
Assay [14] in a line: change in splice reporter luminescence, either direction, cell-based, HEK293, spliceosome inhibition project, primary screen (AID 1101).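 Further: HEK293 cells carrying a splicing-competent luciferase reporter gene; test concentration not given here.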 The note with it: HEK293 splicing luciferase reporter, 24 h, higher = more signal, called active from +8 up or from −8 down. For orientation: Reporter assays use an easily measured gene product as a stand-in for the process of interest.
Assay [15] has as its target Fibroblast growth factor 10 (Homo sapiens) (UniProt O15520). Kind of assay: compounds binding fibroblast growth factor 10 – biochemical, small-molecule microarray, 635 nm fluorescence, primary screen (AID 1102). Particulars: FGF10 binding, fluorescence 635 nm, higher = more signal.
Assay [16] deals with glycogen synthase kinase-3 (GSK3A per assay name; protocol says GSK3B). Kind of assay: compounds binding glycogen synthase kinase-3 – biochemical, small-molecule microarray, 635 nm fluorescence, GSK3A, primary screen (AID 1103). Further: the record names both GSK3A and GSK3B. The note with it: fluorescence 635 nm, higher = more signal.
Assay [17] addresses Epidermal growth factor receptor (Homo sapiens) (UniProt P00533). The experiment in a line: compounds binding epidermal growth factor receptor – biochemical, small-molecule microarray, 635 nm fluorescence, primary screen (AID 1104).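 Further: score merges 667 nm emission intensity with spot signal to noise over triplicate slides.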 Particulars: EGFR binding, higher = more signal.
Assay [18] deals with Follistatin-related protein 3 (Homo sapiens) (UniProt O95633). Kind of assay: compounds binding follistatin-related protein 3 – biochemical, small-molecule microarray, 635 nm fluorescence, primary screen (AID 1105).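 Further: score merges emission near 667 nm and signal to noise per printed spot across three slides.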 The note with it: FSTL3 binding, higher = more signal.
Assay [19] has as its target Dickkopf-related protein 1 (Homo sapiens) (UniProt O94907). Kind of assay: small molecules binding DKK1 protein – biochemical, small-molecule microarray, 635 nm fluorescence scan, primary screen (AID 1106).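 Further: score merges emission near 667 nm with signal to noise over three replicate slides.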 The note with it: higher = more signal.
For assay [20], the system named is Inhibin beta A chain (activin A). The experiment in a line: small molecules binding activin A – biochemical, small-molecule microarray, 635 nm fluorescence scan, primary screen (AID 1107).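 Further: mouse activin A protein probed at 4.33 µg/mL on printed slides; score merges bound-protein fluorescence near 667 nm with spot signal-to-noise.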 The note with it: INHBA, higher = more signal.

Sequence of Torsin-1A-interacting protein 2 (Homo sapiens) (Q8NFQ8 whole entry, looked up): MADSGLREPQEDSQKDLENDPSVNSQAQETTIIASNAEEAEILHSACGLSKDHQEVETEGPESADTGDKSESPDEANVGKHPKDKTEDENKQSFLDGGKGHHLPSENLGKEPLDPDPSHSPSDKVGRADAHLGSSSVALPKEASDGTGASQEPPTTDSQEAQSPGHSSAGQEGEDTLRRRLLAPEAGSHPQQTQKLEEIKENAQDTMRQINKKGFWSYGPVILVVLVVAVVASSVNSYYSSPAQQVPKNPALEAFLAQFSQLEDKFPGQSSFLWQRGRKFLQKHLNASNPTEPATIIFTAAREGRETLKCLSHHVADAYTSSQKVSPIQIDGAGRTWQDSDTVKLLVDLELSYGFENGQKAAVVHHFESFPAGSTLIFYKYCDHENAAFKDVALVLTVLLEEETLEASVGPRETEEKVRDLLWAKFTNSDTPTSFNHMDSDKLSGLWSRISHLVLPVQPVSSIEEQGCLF
Sequence of Fibroblast growth factor 10 (Homo sapiens) (O15520 whole entry, looked up): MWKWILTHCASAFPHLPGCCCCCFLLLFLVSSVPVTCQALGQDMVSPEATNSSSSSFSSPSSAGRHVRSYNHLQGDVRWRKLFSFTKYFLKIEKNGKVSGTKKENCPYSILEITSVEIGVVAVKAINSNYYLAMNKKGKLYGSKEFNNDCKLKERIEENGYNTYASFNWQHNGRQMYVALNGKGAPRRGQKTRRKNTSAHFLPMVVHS
Sequence of Epidermal growth factor receptor (Homo sapiens) (P00533 whole entry, looked up): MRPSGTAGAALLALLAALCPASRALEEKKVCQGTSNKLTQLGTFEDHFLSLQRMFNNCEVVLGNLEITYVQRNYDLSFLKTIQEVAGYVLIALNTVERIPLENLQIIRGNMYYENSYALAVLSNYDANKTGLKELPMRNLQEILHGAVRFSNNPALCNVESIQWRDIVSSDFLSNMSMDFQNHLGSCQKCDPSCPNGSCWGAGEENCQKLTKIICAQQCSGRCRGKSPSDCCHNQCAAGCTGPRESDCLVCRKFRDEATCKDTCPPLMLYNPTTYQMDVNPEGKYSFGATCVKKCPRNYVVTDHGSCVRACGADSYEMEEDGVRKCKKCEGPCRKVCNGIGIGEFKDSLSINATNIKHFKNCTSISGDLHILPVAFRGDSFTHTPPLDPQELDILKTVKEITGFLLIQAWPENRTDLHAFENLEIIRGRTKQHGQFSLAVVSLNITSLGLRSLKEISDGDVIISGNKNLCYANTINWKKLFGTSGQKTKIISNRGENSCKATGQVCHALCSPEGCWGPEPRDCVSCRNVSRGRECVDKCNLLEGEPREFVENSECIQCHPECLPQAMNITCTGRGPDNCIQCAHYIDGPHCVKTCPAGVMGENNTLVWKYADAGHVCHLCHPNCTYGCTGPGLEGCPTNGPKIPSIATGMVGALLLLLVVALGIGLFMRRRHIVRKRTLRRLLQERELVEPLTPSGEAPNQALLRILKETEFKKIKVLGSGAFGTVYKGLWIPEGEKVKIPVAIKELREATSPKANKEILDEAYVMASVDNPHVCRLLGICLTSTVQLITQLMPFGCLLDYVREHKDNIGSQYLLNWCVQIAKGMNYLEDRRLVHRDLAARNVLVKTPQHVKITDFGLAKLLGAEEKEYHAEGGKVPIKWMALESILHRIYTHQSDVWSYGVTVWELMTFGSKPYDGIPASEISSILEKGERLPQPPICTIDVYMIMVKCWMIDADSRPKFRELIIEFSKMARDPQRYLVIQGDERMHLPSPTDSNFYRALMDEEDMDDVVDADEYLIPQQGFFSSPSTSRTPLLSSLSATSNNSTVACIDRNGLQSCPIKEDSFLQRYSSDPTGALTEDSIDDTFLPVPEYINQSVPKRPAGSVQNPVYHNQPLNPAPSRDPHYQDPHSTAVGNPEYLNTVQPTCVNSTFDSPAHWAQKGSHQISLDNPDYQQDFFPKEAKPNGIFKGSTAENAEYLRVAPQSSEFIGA
Sequence of Dickkopf-related protein 1 (Homo sapiens) (O94907 whole entry, looked up): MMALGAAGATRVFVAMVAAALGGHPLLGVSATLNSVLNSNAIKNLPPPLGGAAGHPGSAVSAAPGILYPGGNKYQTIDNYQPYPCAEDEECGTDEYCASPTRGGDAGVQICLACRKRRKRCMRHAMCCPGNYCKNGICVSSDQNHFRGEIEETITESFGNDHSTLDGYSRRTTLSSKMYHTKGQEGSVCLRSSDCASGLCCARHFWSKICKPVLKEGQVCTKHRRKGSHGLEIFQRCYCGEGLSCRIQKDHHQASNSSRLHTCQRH
Sequence of Follistatin-related protein 3 (Homo sapiens) (O95633 whole entry, looked up): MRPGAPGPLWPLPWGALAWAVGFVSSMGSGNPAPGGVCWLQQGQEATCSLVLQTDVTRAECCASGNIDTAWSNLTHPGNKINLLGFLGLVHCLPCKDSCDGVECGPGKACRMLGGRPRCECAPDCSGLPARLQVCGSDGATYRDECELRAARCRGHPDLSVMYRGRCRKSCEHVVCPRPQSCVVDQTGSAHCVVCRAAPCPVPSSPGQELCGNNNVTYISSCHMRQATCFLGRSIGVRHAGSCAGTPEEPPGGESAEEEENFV
Sequence of Neurogenic locus notch homolog protein 3 (Homo sapiens) (Q9UM47 whole entry, looked up): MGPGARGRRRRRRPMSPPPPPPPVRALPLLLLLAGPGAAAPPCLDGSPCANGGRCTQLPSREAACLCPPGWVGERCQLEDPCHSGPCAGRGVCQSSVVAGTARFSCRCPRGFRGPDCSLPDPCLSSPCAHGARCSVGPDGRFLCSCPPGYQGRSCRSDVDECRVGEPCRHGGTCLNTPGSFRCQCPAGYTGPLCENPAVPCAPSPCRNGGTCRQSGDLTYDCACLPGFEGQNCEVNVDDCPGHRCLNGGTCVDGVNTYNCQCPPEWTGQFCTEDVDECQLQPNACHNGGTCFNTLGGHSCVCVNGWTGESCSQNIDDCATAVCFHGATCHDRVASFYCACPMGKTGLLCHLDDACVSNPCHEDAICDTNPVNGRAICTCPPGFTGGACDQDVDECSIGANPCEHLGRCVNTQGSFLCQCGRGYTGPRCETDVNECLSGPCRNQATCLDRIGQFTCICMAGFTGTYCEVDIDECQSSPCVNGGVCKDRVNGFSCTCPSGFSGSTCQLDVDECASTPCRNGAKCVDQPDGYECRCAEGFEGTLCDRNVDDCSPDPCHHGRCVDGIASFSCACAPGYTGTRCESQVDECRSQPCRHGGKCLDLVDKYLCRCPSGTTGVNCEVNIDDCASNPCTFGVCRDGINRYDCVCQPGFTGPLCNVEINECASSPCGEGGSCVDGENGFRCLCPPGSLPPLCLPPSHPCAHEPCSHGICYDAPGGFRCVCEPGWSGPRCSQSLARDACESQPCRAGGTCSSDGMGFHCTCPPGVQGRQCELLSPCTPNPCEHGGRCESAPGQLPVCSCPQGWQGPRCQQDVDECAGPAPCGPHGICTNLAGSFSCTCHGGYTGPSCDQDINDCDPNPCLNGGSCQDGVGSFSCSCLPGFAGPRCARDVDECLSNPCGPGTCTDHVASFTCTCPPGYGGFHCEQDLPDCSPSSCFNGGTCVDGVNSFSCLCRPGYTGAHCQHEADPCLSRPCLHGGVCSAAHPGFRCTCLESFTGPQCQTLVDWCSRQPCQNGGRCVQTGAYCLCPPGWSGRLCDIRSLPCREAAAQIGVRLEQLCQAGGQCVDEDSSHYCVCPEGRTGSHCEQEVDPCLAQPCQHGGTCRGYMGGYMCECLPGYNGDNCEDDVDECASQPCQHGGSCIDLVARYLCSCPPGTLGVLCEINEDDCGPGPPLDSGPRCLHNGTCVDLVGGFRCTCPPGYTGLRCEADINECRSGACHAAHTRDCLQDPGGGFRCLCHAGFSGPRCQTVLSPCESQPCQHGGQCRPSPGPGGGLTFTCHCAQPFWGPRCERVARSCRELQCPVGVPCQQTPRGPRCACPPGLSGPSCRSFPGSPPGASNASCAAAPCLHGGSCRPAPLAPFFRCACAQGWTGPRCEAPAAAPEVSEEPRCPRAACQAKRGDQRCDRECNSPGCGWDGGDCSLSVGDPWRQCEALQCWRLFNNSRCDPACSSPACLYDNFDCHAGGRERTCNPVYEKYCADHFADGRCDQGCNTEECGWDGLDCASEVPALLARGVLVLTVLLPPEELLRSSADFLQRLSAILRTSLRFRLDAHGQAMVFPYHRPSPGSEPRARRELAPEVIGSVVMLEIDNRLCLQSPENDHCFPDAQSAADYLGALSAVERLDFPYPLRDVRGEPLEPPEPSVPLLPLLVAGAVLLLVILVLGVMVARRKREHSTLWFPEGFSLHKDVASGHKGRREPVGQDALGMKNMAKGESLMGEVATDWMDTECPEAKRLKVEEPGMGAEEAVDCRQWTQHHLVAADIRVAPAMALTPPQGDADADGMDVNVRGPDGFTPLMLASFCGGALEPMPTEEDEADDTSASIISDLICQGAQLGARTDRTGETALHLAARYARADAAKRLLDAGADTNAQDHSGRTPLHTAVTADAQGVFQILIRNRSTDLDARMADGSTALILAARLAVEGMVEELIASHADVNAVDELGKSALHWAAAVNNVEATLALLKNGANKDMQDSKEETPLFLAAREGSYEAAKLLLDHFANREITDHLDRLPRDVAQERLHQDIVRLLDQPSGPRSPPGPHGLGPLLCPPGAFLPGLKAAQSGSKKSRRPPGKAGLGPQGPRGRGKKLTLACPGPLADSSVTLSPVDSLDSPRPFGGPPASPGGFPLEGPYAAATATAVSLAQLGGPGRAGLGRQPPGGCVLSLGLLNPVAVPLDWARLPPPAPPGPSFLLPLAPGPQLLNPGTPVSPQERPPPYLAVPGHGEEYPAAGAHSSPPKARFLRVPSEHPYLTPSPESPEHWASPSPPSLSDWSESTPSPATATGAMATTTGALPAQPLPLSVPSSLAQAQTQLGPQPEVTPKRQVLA

With `CN1C2C=C(CCCO)C(C3C(=O)N(C(N)=O)C(=O)C32)C1C1CC1` (stereo not given), the composite z-score in assay [1] is -0.0255; in assay [5], 0.0963; in [7], -0.0812; in [8], -0.22; in assay [9], -0.523; in [10], -0.163. The composite z-score in assay [11] is -0.149; in [12], -0.105; in assay [13], 0.1; in [15], -0.0933; in assay [16], -0.0699; in [17], -0.0436. In addition, the composite z-score was -0.785 in [18], 0.0144 in [19] and -0.393 in assay [20]. In addition, the z-score was -0.163 (inactive) in assay [2]; -0.0516 (inactive) in [3]; -0.32 (inactive) in assay [4]; -0.583 (inactive) in assay [6]; 0.93 (inactive) in [14].

As to `O=C1N(CCS(=O)(=O)c2ccccc2)c2ccccc2[C@H]2OC(c3ccc(OCCCO)cc3)=N[C@@]12Cc1ccccc1`, the composite z-score is 1.55 in [1]; 2.36 in [5]; 0.507 in [7]; 1.56 in assay [8]; 1.1 in [9]; 0.263 in [10]. The composite z-score amounted to 1.29 in [11]; 1.1 in assay [12]; 1.08 in assay [13]; 0.896 in assay [15]; 1.05 in [16]; 1.03 in assay [17]. Moreover, the composite z-score in assay [18] amounted to 1.1; in assay [19] it was 1.04; in assay [20], 1.04. Besides, the z-score is 0.28 (inactive) in [2]; -0.0472 (inactive) in assay [3]; 5.03 (inactive) in assay [4]; 0.611 (inactive) in [6]; -1.49 (inactive) in assay [14].

As to `COc1ccc(C#Cc2ccc3c(c2)[C@]2(C(=O)N3)[C@H](C(=O)O)[C@H]3C(=O)O[C@H](c4ccccc4)[C@H](c4ccccc4)N3[C@@H]2c2ccc(O)cc2)cc1`, the composite z-score in assay [1] is 0.789; in assay [5], 1.98; in assay [7], -0.0042; in assay [8] it was -0.654; in [9] it was -0.468; in [10], -0.0758. For the same molecule, the composite z-score is 1.52 in assay [11]; 0.734 in [12]; 0.681 in [13]; -0.054 in [15]; -0.352 in assay [16]; -0.165 in assay [17]. The composite z-score in assay [18] is -0.382; in assay [19] it was -0.603; in assay [20] it was 0.0045. Also, the z-score in assay [2] was 1.26 (inactive); in assay [3] it was -0.813 (inactive); in assay [4] it was 0.0118 (inactive); in assay [6] it was 0.781 (inactive); in assay [14], -0.264 (inactive).

Take `OCCCC1=CC(c2ccc(CN3CCCC3)cc2)N(Cc2cc3c(cc2Br)OCO3)CC1` (stereo not given): the composite z-score in assay [1] is 0.233; in assay [5], -0.692; in [7], 0.112; in assay [8], 0.386; in assay [9] it was -0.102; in assay [10], 0.0617. Also, the composite z-score in [11] is 0.216; in assay [12], 0.0738; in assay [13], 0.732; in assay [15], 0.477; in [16], 0.328; in [17], 0.259. For the same molecule, the composite z-score in [18] is 0.809; in assay [19], 1.14; in assay [20], 1.57. Further, the z-score was -2.55 (inactive) in assay [2]; -1.35 (inactive) in assay [3]; -0.705 (inactive) in assay [4]; 0.497 (inactive) in [6]; 0.361 (inactive) in [14].

Take `COCCOC(=O)N1C(=O)[C@@]2(c3ccccc31)[C@H](c1ccc(O)cc1)N1[C@H](c3ccccc3)[C@H](c3ccccc3)OC(=O)[C@H]1[C@@H]2C(=O)N1CCN(c2ncccn2)CC1`: the composite z-score is 1.55 in assay [1]; 2.78 in assay [5]; 0.0669 in [7]; 1.13 in [8]; 0.855 in assay [9]; 0.0334 in [10]. In addition, the composite z-score in [11] came out at 1.45; in [12], 0.0484; in assay [13] it was 0.419; in assay [15], 1.04; in [16], 1.11; in assay [17], 0.194. The composite z-score in assay [18] stood at 0.466; in [19] it was 0.259; in assay [20] it was 0.922. In addition, the z-score in assay [2] was 0.42 (inactive); in assay [3] it was 1.17 (inactive); in [4], 1.84 (inactive); in [6] it was 1.05 (inactive); in assay [14] it was -0.225 (inactive).
